Rows were chosen to be rich in hits. Some 19% of all compounds tested hit in one or more screens of this group.
AMA1-RON2 inh: disrupts binding of P. falciparum AMA1 to RON2. AlphaScreen AMA1-biotinylated RON2 peptide binding. Potency, µM (highest dose often 58.2 µM), inactives show top-dose activity change, negative = inhibition, hits mostly inhibitors. 360,000 compounds, 0.2% hits. AID 720542;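 note: potency is the fitted concentration of half-maximal effect; 0% = vehicle wells and -100% = peptide control; nearly all actives have a fitted effect of over 45% in size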
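AMA1 (3D7) with his tag at 25 nM final met compounds first, then biotinylated RON2 peptide at 25 nM; detection used donor plus acceptor beads, 10 µg/mL apiece, read by AlphaScreen after 30 min at room temperature.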
Pf growth 48h: inhibits P. falciparum growth in the first generation, 48 h | P. falciparum luciferase growth in erythrocytes, 48 h | Potency, µM (doses to about 28.7 µM), without a hit: top-dose activity change, negative = inhibition, most hits filed as inhibitors | 310,000 compounds, 5.9% hits; note: potency is the fitted concentration of half-maximal effect; % is set by controls: 0 for no effect and ±100 for the full control effect
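Cell-based growth assay: transgenic P. falciparum expressing firefly luciferase, cultured in red cells within RPMI 1640 containing 0.5% w/v Albumax, 24 mM bicarbonate and gentamycin. A drop in luciferase activity indicates inhibition.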
Shiga toxin inh: blocks Shiga toxin action in Vero cells; Vero cells, Shiga toxin protein synthesis inhibition reporter; inhibition, % at 38.7 µM; 290,000 compounds, 9.2% hits; AID 2315; in the data active = inhibition mostly above about 28%, no sharp cut-off; inactive = mostly below about 43%; note: 0% is about no effect
Pf growth 96h: P. falciparum growth inhibition at 96 hours; 320,000 compounds, 6.9% hits; P. falciparum luciferase reporter growth, 96 h; AID 504834; Potency, µM (series often up to 28.7 µM), for the others: at the top dose activity change, negative = inhibition, hits mostly inhibitors; note: potency is the fitted concentration of half-maximal effect; % is set by controls: 0 for no effect and ±100 for the full control effect
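Luminescence readout: decreased luciferase signal marks inhibited growth of reporter-expressing P. falciparum in infected red cells (2% hematocrit, 0.05% parasitemia final), exposed to compound two generations (96 h, 37 C, 5% CO2).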
Cycloheximide cs: counter-screen hit for Shiga toxin inhibitors, cycloheximide | cell reporter, cycloheximide protein synthesis inhibition counterscreen | max response, % | 300,000 compounds, 12% hits | AID 2314; in the data active = max response mostly above about 13%, no sharp cut-off; inactive = mostly below about 14%; note: read at 38.3 µM for the half of the compounds with a filed dose; 0% is about no effect
SARS PLpro yeast: blocks SARS-CoV papain-like protease in a yeast assay; S. cerevisiae expressing SARS-CoV PLpro, growth rescue; Potency, µM (doses to about 32.9 µM), for inactives: at the highest dose activity, positive = growth rescue, actives largely listed as activators; 330,000 compounds, 0.19% hits; calls by dose curve; note: potency is the fitted concentration of half-maximal effect; 0% is about no effect; nearly all actives have a fitted effect of over 55% in size
Numbers without * were called inactive; ? = inconclusive; . = no result shown; [ ] = dose if it differs, or a comment. Unless noted, calls come from the whole dose curve; as a rule, active = well fitted curve in the direction sought with a large enough effect; inconclusive = small, poorly fitted or top-dose-only effect, or another doubt; inactive = no such curve, though single readings can be large; an effect the other way counts as inactive or inconclusive.

SMILES	AMA1-RON2 inh	Pf growth 48h	Shiga toxin inh	Pf growth 96h	Cycloheximide cs	SARS PLpro yeast
Cc1onc(-c2ccccc2)c1C(=O)N=C(N)c1ccc(C(F)(F)F)cc1	-11.2%	39.1%	-7.1	36.1%	-2.1	0.1%
Cc1ccc(CNS(=O)(=O)NCc2ccc(Cl)cc2)cc1	-3.6%	13.5%	-7.9	-0.4%[1.15 µM]	-5.5	0.1%
Cc1cc(Cl)ccc1Oc1ncc(-c2ccc(Cl)cc2)cn1	0.0%	7.3%	-8.2	34.5%	-2.8	2.3%
Cc1ccc(-n2nc3c(c2NC(=O)C(C)(C)C)CS(=O)(=O)C3)cc1	-3.0%	10.0%	-6.3	43.7%	-2.0	-1.1%
Cc1ccnc(NCc2ccccc2O)c1	4.5%	-6.8%	.	9.2%	14.2*	-5.4%
COc1ccccc1/C=C/C=N/NC(=O)CC1C(=O)NN=C1C (configuration not stated)	11.6%	46.6%	2.7	21.4%	-1.6	-0.2%
COc1ccc(-c2nnc(-c3ccccc3)o2)cc1OC	-4.3%	203.7%	52.9*	2.4%	50.6*	-11.3%
O=c1c2ccccc2c(C=Nc2cccc(S(=O)(=O)NC3=NCCCCC3)c2)c(O)n1Cc1ccccc1	-12.0%	1.65µM*	-6.3	?	-0.3	0.1%
CCOC(=O)c1c(NC(=O)CSc2nc3cc(Cl)ccc3c(=O)n2Cc2ccco2)sc(C(=O)N(C)C)c1C	62.3%	5.86µM*	4.9	4.15µM*	-0.9	-10.5%
CC(=O)N1CCc2cc(S(=O)(=O)NCCC(=O)Nc3cc(C)cc(C)c3)ccc21	-7.3%	?	-7.0	5.22µM*	-0.4	2.2%
O=C(CC(=O)NC1CCCCC1)N/N=C/c1ccccc1F	.	24.3%	-5.5	12.4%	-1.4	-0.1%
COC(=O)c1ccc(NC(=O)Cn2nc(C(=O)Nc3ccc(C)cc3)ccc2=O)cc1	10.4%	-8.4%	-3.0	?	1.7	0.7%
O=C(N/N=C/c1cccnc1)c1ccc(NC(=O)c2cccc(Cl)c2)cc1	-21.8%	?	23.0	24.8%	-1.0	9.1%
COc1ccc(CN(C(=O)CN2C(=O)NC3(CCC(C)CC3)C2=O)C(C)Cc2cccs2)cc1 (configuration not stated)	-7.4%	9.28µM*	.	11.7µM*	.	-2.4%
CCCNC(=O)C1(C)CCCN(C(=O)c2ccc3ccccc3c2)C1 (configuration not stated)	-0.9%	.	.	.	.	.
Cc1cc(NC(=O)C(=O)c2c(C)[nH]c3ccccc23)no1	-11.2%	15.5%	38.6	23.0%	9.0	3.1%
CCOC(=O)c1cnc(-n2nc(C)cc2C)nc1N1CCOCC1	46.2%	13.7%	-8.2	?	-1.5	7.3%
Cc1ccc2nc(SC(C)C(=O)N3CCOCC3)[nH]c2c1 (configuration not stated)	4.5%	219.1%	79.3*	154.7%	43.9*	5.2%
COCCn1cnc2cc(C)c(C)cc21	12.7%	10.1%	-9.3	-0.4%	-1.4	2.0%
CCc1nn(CC(=O)NCCC2=CCCCC2)c(=O)c2cc3cc(F)ccc3n12	10.2%	2.1%	-6.0	?	1.1	1.0%
CC1CCN(C(=S)Nc2ccc(SC(F)F)cc2)CC1	-4.8%	106.9%	63.9*	216.8%	59.1*	18.4%
Cc1cc(C(=O)Nc2sc3c(c2C#N)CCC(C(C)(C)C)C3)no1 (configuration not stated)	-12.2%	.	-1.0	10.4µM*	1.1	4.2%
CN(Cc1ccccc1)C(=O)c1ccc([N+](=O)[O-])o1	50.1%	9.28µM*	42.4*	26.1%	19.2*	-68.5%
COc1ccc(NS(=O)(=O)c2ccc(N3CCCC3)c(NC(=S)Nc3cccc(S(=O)(=O)N(C)C)c3)c2)cc1	.	?	63.1*	?	33.4*	-3.5%
Cc1cc(C)c(C#N)c(SCc2cn3ccccc3n2)n1	-1.6%	14.7%	33.3	?	15.0*	2.9%
SMILES	AMA1-RON2 inh	Pf growth 48h	Shiga toxin inh	Pf growth 96h	Cycloheximide cs	SARS PLpro yeast
COc1ccc(N=C2SCC(=O)N2CCc2ccc(OC)c(OC)c2)cc1	-7.1%	?	-9.2	?	-3.7	-0.7%
O=C(c1ccc(N2CCN(C(=O)c3ccccc3Br)CC2)cc1)c1cccc(F)c1	15.0%	?	-7.0	9.28µM*	12.1	0.7%
Cc1ccc2c(CC(=O)O)coc2c1C	7.6%	16.9%	30.6	?	-4.2	1.7%
O=c1[nH][nH]c2c(N=Cc3ccccc3O)ccc(F)c12	11.2µM*	?	-21.0	-19.2%	-3.1	-1.1%
CCCC(=O)NC(c1cccs1)c1cc(Cl)c2cccnc2c1O (configuration not stated)	89.7%	3.7µM*	-11.8	?	-1.8	5.2%
CCOc1ccc(OCc2ccc(C(=O)N3CCCC(C)C3)cc2)cc1 (configuration not stated)	13.6%	75.4%	101.5*	?	41.1*	-1.5%
COc1ccc(NC(=O)OCC(C)C)cc1OC	-18.9%	45.8%	50.4*	.	21.5*	3.1%
Oc1ccc(Cl)cc1N=Cc1sc2ccccc2c1Cl	12.1%	?	60.5*	2.33µM*	41.4*	-11.4%
Cn1c2nc3ccccc3c-2nc2ccccc21	-9.1%	.	.	.	.	.
Cc1ccsc1C(=O)OCC(=O)N1CC(C)CC(C)C1 (configuration not stated)	5.4%	.	.	.	.	-2.2%
O=C(CN(c1ccccc1Cl)S(=O)(=O)c1ccccc1)NCc1ccccc1	-5.4%	?	21.4	11.7µM*	6.9	-1.2%
CN(Cc1ccccc1)c1nc2c(c(=O)[nH]c(=O)n2C)n1CCOc1ccccc1	-5.6%	9.28µM*	-10.0	?	-3.1	-0.4%
CN(CC1CCCN(CCc2cccc(C(F)(F)F)c2)C1)C(=O)c1ccco1 (configuration not stated)	3.3%	-5.2%	-34.1	31.4%	0.6	2.4%
COCCN1C[C@@H](CO)O[C@@H](n2cnc3c(NCCN(C)C)ncnc32)C1	74.0%	.	.	.	.	.
Cc1ccc2[nH]c(C(=O)O)c(-c3ccccc3)c2c1	-2.1%	7.4%	-11.5	7.38µM*	-3.2	5.4%
O=C1c2ccccc2-c2ccc(C(=O)N3CCCCC3)cc21	-9.7%	60.8%	153.4	-22.9%	31.0*	-0.5%
COc1cc(C(=O)O/N=C(\N)c2ccccn2)cc(OC)c1OC	72.9%	?	65.8*	?	33.8*	-1.3%
CCc1cc(=O)oc2cc(OCC(=O)NCCCN3CCCC3=O)c(Cl)cc12	-6.0%	?	3.1	11.7µM*	3.1	1.1%
COC(=O)[C@@]1(Cc2ccc(OC)cc2)[C@H]2c3cc(C(=O)N4CCCC4)n(Cc4ccccc4)c3C[C@H]2CN1C(=O)c1ccccc1	-15.8%	.	.	.	.	.
COc1cccc(C2Nc3c(F)cc(Br)cc3C3C=CCC32)c1OC (configuration not stated)	-27.2%	9.28µM*	-18.5	11.7µM*	-6.0	-83.4%
COC(=O)c1ccc2[nH]ccc2c1	-4.1%	-17.2%	14.1	?	1.3	1.3%
CCOC(=O)CC1COCCN1C(=O)CCc1nnc(-c2ccsc2)o1 (configuration not stated)	14.4%	11.6%	34.0	-26.2%	33.0*	0.9%
CCC1(c2ccccc2)NC(=O)N(CC(=O)NCc2ccc(C)cc2)C1=O (configuration not stated)	-4.4%	-15.2%	2.4	5.6%	-2.8	0.3%
CCN(CC)CCN(C(=O)Cn1nnc(-c2ccc(C)o2)n1)C(C(=O)NC1CCCC1)c1ccc(F)cc1 (configuration not stated)	4.9%	?	-5.6	?	-7.3	5.2%
